These results are taken from PubChem BioAssay AID977607 (Broad Institute, 2014).

The whole screen tested about 1,500 compounds, of which about 460 (31%) were called active. Inconclusive results (about 1%) are left out. A selection follows. Results with a measured potency or affinity are listed apart. Values without a mark were called inactive.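 How the source made its calls: active means curve reaches 40% activation over neutral controls at an AC40 no higher than the top valid tested concentration; inconclusive means no clear call, values can overlap the other calls; inactive means signal moving opposite to the expected increase, and the rest.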

The test can be described thus: activators of glucose-dependent insulin secretion, dose response, cell-based, INS-1E, Gaussia luciferase, luminescence, cherry-pick, set 2 (AID 977607).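 Further: 0% = median of the plate neutral control wells.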 Particulars: INS-1E GLuc insulin secretion reporter, 2-3 h, hits give high values; at 35 µM, 100% = signal doubled over neutral wells unless noted.
As for `CN(Cc1ccccc1)C(=S)NC(=O)c1ccc(-c2ccccc2)cc1`, the max activation was -29.1% [at 3.8 µM, 100% = signal doubled over neutral wells].

For `COc1cc(NC(=O)c2c(-c3ccccc3Cl)noc2C)c2ncccc2c1`, the max activation was -28.8% [at 11 µM, 100% = signal doubled over neutral wells].

For `Cc1cccnc1NC(=O)c1ccc(S(=O)(=O)N2CCCCC2)cc1`, the max activation was -21.1% [at 3.8 µM, 100% = signal doubled over neutral wells].

With `CC1CC(C)CN(CC(O)COCc2ccccc2F)C1` (stereo not given), the max activation is -21.2% [at 0.0016 µM, 100% = signal doubled over neutral wells].

On to `COc1ccc(OC)c(N(CC(=O)NN=C2CCN(C)CC2)S(=O)(=O)c2ccccc2)c1`, for which the max activation is -25.4% [at 0.135 µM, 100% = signal doubled over neutral wells].

Regarding `CC(NC(=O)C1CCCN1S(=O)(=O)c1ccc2c(c1)n(C)c(=O)c(=O)n2C)c1ccccc1` (stereo not given), the max activation is -14.2% [at 0.015 µM, 100% = signal doubled over neutral wells].

In the case of `c1cc2c(cc1CN1CCN(C3CCCCCC3)CC1)OCO2`, the max activation is -12.6% [at 0.135 µM, 100% = signal doubled over neutral wells].

For the compound `Cc1cc(S(=O)(=O)NCc2cccnc2)ccc1F`, the max activation was -23% [at 3.8 µM, 100% = signal doubled over neutral wells].

Take `COC(=O)c1sc2ccccc2c1NC(=O)c1cccs1`: the max activation was -14.7% [at 0.046 µM, 100% = signal doubled over neutral wells].

As to `O=C(Nc1nonc1NC(=O)c1cccs1)c1cccs1`, the max activation is -48.2%.

For `Cc1cc(C)nc(NC(=O)c2ccc(Cl)cc2Cl)n1`, the max activation was -21.7% [at 0.135 µM, 100% = signal doubled over neutral wells].

Turning to `Cc1ccc(NC(=O)c2cccs2)cc1NC(=O)c1ccccc1Cl`, the max activation is 18.8% [at 1.2 µM, 100% = signal doubled over neutral wells].

Regarding `CCCCNC(=O)c1ccccc1NC(=O)C1=C(C)OCCS1`, the max activation was -8.81% [at 0.005 µM, 100% = signal doubled over neutral wells].

Consider `CCOC(=O)c1nc(NCc2cccnc2)c2ccccc2n1`, for which the max activation was -21% [at 1.2 µM, 100% = signal doubled over neutral wells].

Take `O=C(O)CCCC(=O)N1CCN(c2nc(-c3ccccc3)c3ccccc3n2)CC1`: the max activation was 16.9% [at 0.42 µM, 100% = signal doubled over neutral wells].

In the case of `O=C(Nc1ccccc1N1CCOCC1)C1=NN(c2ccccc2)C(=O)CC1`, the max activation is 16.2%.

With `CS(=O)(=O)N1CCN(c2ccccc2NC(=O)c2ccco2)CC1`, the max activation was 22.3%.

With `CC1(C(=O)NCC2CCCCC2)CCN1CCc1ccccc1` (stereo not given), the max activation was -18.8% [at 0.0016 µM, 100% = signal doubled over neutral wells].

In the case of `CC(C)(C)OC(=O)N1CCCN(C(=O)c2ccc(Cl)cc2)CC1`, the max activation was -21.4% [at 0.135 µM, 100% = signal doubled over neutral wells].

As to `CN1CCN(C(=O)c2cccc(-c3cnc4cnc(-c5ccccc5Oc5ccccc5)cn34)c2)CC1`, the max activation is -43%.

Consider `N#CN=CN1CC=C(c2ccc(Cl)cc2)CC1`, for which the max activation is 30.6% [at 3.8 µM, 100% = signal doubled over neutral wells].

In the case of `CC1=NN(C(N)=S)C(=O)C1N=Nc1ccccc1C` (stereo not given), the max activation is -15.4%.

As to `Cc1cc(C)n(-c2nc(NCCN(C)C)c3c4c(sc3n2)CCCC4)n1`, the max activation is 22.9%.

`O=C(Cn1[nH]c(=O)c2ccccc2c1=O)OCC(=O)c1ccc(F)cc1`: the max activation was -10.7% [at 0.046 µM, 100% = signal doubled over neutral wells].

With `CC(=O)Nc1nc(CC(C)C)cc(-c2ccco2)c1C#N`, the max activation was -15.6% [at 0.135 µM, 100% = signal doubled over neutral wells].

For `CCOC(=O)c1sc2ncn(/N=C/c3cccnc3)c(=O)c2c1C`, the max activation was -22.4% [at 0.0016 µM, 100% = signal doubled over neutral wells].

Take `Cc1cccc(C)c1NC(=O)NC1CCc2ccccc21` (stereo not given): the max activation is -27.2%.

As for `Cc1noc(C)c1NC(=O)N(C)C[C@H]1Oc2c(NC(=O)C3CCCCC3)cccc2C(=O)N([C@H](C)CO)C[C@@H]1C`, the max activation was -26.4% [at 0.015 µM, 100% = signal doubled over neutral wells].

`COc1ccc(C(=O)c2cnc[nH]2)cc1OC`: the max activation was -12% [at 0.015 µM, 100% = signal doubled over neutral wells].

On to `CCC(c1nnnn1-c1ccc2c(c1)OCCO2)N1CCc2ccccc2C1` (stereo not given), for which the max activation is 36.8% [at 1.2 µM, 100% = signal doubled over neutral wells].

On to `COc1ccc(N2CC(NS(=O)(=O)c3cccs3)CC2=O)cc1OC` (stereo not given), for which the max activation is -12.7% [at 11 µM, 100% = signal doubled over neutral wells].

Regarding `COc1ccc(-c2nc(CCNC(=O)c3ccco3)cs2)cc1OC`, the max activation was 53% [at 0.015 µM, 100% = signal doubled over neutral wells].

As for `COc1ccc(C2=NN(C(=O)c3ccco3)C(c3ccco3)C2)cc1OC` (stereo not given), the max activation is 9.84% [at 0.42 µM, 100% = signal doubled over neutral wells].

As to `COc1ccc2c(c1)[C@@]1(OCCC=C[C@H]1C)C(=O)N2CC1CC1`, the max activation was 15.8% [at 11 µM, 100% = signal doubled over neutral wells].

Regarding `O=C(NNC(=O)c1cc2cc3ccccc3nc2s1)c1cccc(C(F)(F)F)c1`, the max activation is -20.1% [at 0.015 µM, 100% = signal doubled over neutral wells].

Turning to `CC(C)Cc1nc2oc3c(NCc4cccnc4)ncnc3c2c2c1CCC2`, the max activation was 30.3% [at 0.42 µM, 100% = signal doubled over neutral wells].

As for `CCc1ccc2c(c1)cc(CN(Cc1ccco1)C(C)=O)c1nnnn12`, the max activation is -18.4% [at 0.005 µM, 100% = signal doubled over neutral wells].

Turning to `O=C(Nc1nccs1)c1cc(N2CCOCC2)nc2ccccc12`, the max activation is -23.7%.

In the case of `COc1ccc(-c2nc(N3CCC(C)CC3)[nH]c(=O)c2C#N)cc1`, the max activation was 28.1% [at 11 µM, 100% = signal doubled over neutral wells].

As to `COc1ccc(C)c(-n2c(=O)n(Cc3ccccc3)c(=O)c3[nH]cnc32)c1`, the max activation is 38.9% [at 0.42 µM, 100% = signal doubled over neutral wells].

Consider `COc1cccc(-n2c(=O)n(Cc3ccccc3)c(=O)c3[nH]cnc32)c1C`, for which the max activation was 14.5%.

Regarding `CCc1nc2c(OCc3ccccc3C)cccn2c1N(C)C(=O)c1ccco1`, the max activation is -25.5%.

On to `C=CCNC(=S)Nc1ccc2cn[nH]c2c1`, for which the max activation was -18.8% [at 0.0016 µM, 100% = signal doubled over neutral wells].

Take `O=C(Nc1ccnn1C1CCN(C2CCC2)CC1)c1ccccc1Cl`: the max activation is -5.42%.

With `COc1ccc(N2C(=O)CC(Sc3nc(C)cc(C)c3C#N)C2=O)cc1` (stereo not given), the max activation is -11.1% [at 11 µM, 100% = signal doubled over neutral wells].

For `CCNc1nc(NCC)nc(Nn2cnnc2)n1`, the max activation is -14.4% [at 0.42 µM, 100% = signal doubled over neutral wells].

`CC(C)Cn1nc(-c2ccccc2)c2ccccc2c1=O`: the max activation is -16.6% [at 0.0016 µM, 100% = signal doubled over neutral wells].

Consider `Cc1ccc(-c2[nH]nc3c2C(c2cccnc2)C(C#N)=C(N)O3)cc1` (stereo not given), for which the max activation was 36.3% [at 0.0016 µM, 100% = signal doubled over neutral wells].

Regarding `COCCNc1nc(NCCCN(C)C)c2sccc2n1`, the max activation is -23.1%.

Consider `COCCNc1nc(Oc2ccc(C(N)=O)cc2)c2sccc2n1`, for which the max activation is -20.7% [at 0.0016 µM, 100% = signal doubled over neutral wells].

Consider `CCCN1Cc2cccc(C(=O)NCc3ccccc3)c2C1=O`, for which the max activation was -24.8% [at 0.046 µM, 100% = signal doubled over neutral wells].

Take `Cc1ccc2c(c1)CCCN2C(=O)c1ccc2c(c1)OCO2`: the max activation is -14.4% [at 0.0016 µM, 100% = signal doubled over neutral wells].

For `CCOc1ccc(CCNC(=O)COC(=O)c2cccnc2SC)cc1OCC`, the max activation was -22.4% [at 0.0016 µM, 100% = signal doubled over neutral wells].

Regarding `CCOc1ccc(CCNC(=O)COc2cccc(-n3cnnn3)c2)cc1OCC`, the max activation was -22.6% [at 0.005 µM, 100% = signal doubled over neutral wells].

Consider `COc1ccccc1Nc1c2c(nc3ccc(N)cc13)CCCC2`, for which the max activation is -15.8% [at 0.135 µM, 100% = signal doubled over neutral wells].
